Measured values: PubChem BioAssay (Tox21)
Values without a mark were called inactive. Inconclusive results are not listed. A call without a number means that no potency is given here. Activity calls are given as the source filed them. Unless noted, calls come from the whole dose curve; as a rule, active = well fitted curve in the direction sought with a large enough effect in the repeat runs; inconclusive = weak or mixed curves; inactive = no such curve, though single readings can be large; an effect the other way counts as inactive or inconclusive.

How the values were obtained:
[1] = biological target: Progesterone receptor (Homo sapiens) (UniProt P06401); assay: qHTS assay to identify small molecule agonists of the progesterone receptor (PR) signaling pathway (AID 1346784; calls by dose curve; note: nearly all actives have a fitted effect of over 30% in size)
Chain of Progesterone receptor (Homo sapiens) (P06401 whole entry, looked up): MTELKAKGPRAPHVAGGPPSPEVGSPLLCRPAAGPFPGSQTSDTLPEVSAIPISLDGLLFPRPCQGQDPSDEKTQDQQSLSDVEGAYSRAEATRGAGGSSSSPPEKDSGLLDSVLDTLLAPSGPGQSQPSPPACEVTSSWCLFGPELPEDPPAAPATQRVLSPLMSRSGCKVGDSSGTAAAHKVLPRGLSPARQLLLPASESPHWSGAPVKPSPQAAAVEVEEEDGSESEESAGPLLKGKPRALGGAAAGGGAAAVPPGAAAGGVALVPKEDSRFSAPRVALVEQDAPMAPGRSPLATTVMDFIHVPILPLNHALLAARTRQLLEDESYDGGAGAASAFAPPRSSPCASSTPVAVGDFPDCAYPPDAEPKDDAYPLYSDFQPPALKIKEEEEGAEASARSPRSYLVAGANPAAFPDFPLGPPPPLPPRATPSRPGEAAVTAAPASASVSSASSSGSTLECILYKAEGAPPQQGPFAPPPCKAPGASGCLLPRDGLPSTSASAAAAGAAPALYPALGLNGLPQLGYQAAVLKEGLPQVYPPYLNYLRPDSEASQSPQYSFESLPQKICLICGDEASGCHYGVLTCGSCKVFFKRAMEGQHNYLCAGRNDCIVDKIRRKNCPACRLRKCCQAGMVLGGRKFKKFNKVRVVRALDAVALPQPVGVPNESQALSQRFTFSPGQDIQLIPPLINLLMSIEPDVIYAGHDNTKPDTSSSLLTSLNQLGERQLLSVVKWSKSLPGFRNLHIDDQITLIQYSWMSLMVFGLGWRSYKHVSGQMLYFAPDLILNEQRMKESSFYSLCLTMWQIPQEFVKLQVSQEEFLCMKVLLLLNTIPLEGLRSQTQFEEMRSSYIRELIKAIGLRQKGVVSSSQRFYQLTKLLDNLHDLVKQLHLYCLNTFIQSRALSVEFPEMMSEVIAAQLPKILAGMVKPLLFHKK
Outline: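 PR-UAS-bla HEK 293T cells (beta-lactamase reporter under UAS) in 2% charcoal-stripped FBS, dosed with 23 nL compound after 6 hr, incubated 16hr at 37C. LiveBLAzer B/G FRET substrate added, fluorescence read after 2 hours.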

[2] = biological target: Progesterone receptor (Homo sapiens) (UniProt P06401); assay: qHTS assay to identify small molecule antagonists of the progesterone receptor (PR) signaling pathway (AID 1346795; active = well fitted inhibition curve with a large enough effect in the signal ratio in the repeat runs, not every such curve was filed as active; the % refers to the signal ratio)
Outline: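 PR-UAS-bla HEK293T cells with beta-lactamase reporter under UAS control, in 2% charcoal-stripped FBS, treated with compounds plus 1 nM promegestone (R5020, final) for 16 hr at 37C. Read-out: FRET beta-lactamase substrate fluorescence after 2 hr at room temperature.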

[3] = qHTS assay to identify small molecule agonists of the progesterone receptor (PR) signaling pathway - cell viability counter screen (AID 1346799; calls by dose curve; note: nearly all actives have a fitted effect of over 45% in size)
Outline: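 Counter screen in the PR-UAS-bla HEK293T wells (2% charcoal-stripped FBS, 16 h compound exposure at 37 C) after the bla read. CellTiter-Glo added, 30 min at room temperature, luminescence read as cell viability.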

[4] = qHTS assay to identify small molecule antagonists of the TGF-beta/Smad signaling pathway - cell viability counter screen (AID 1346824); note: nearly all actives have a fitted effect of over 50% in size
Outline: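 Cytotoxicity counter-screen run in the same wells as the beta-lactamase Smad reporter read: CellTiter-Glo luminescence after 30 min at room temperature. HEK 293T SBE-bla cells had 5 hr compound exposure at 37 C with TGF-beta1 (0.25 ng/mL stock).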

[5] = qHTS assay to identify small molecule agonists of the TGF-beta/Smad signaling pathway - cell viability counter screen (AID 1346829); note: top concentration of the series differs between compounds; nearly all actives have a fitted effect of over 45% in size
Outline: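 Same-well cytotoxicity: CellTiter-Glo added after the 2 hr room-temperature beta-lactamase substrate step, luminescence measured 30 min later; cells had 5 hr of compound at 37 C.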

[6] = qHTS assay to identify small molecule agonists of the TGF-beta/Smad signaling pathway (AID 1346859; active = well fitted activation curve with a large enough effect in the signal ratio in the repeat runs, not every such curve was filed as active; the % refers to the signal ratio; note: series mostly up to about 77 µM)
Outline: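 SBE-bla HEK293T cells plated overnight, then compound exposure for 5 h at 37 C. Beta-lactamase reporter read with LiveBLAzer B/G FRET substrate after 2 h at room temperature, fluorescence at 405 nm excitation, 460/530 nm emission.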

[7] = biological target: Thyrotropin-releasing hormone receptor (Homo sapiens) (UniProt P34981); assay: qHTS assay to identify small molecule antagonists of the thyrotropin-releasing hormone receptor (TRHR) signaling pathway (AID 1346877; active = well fitted inhibition curve with a large enough effect in the repeat runs, not every such curve was filed as active; note: series mostly up to about 51 µM)
Chain of Thyrotropin-releasing hormone receptor (Homo sapiens) (P34981 whole entry, looked up): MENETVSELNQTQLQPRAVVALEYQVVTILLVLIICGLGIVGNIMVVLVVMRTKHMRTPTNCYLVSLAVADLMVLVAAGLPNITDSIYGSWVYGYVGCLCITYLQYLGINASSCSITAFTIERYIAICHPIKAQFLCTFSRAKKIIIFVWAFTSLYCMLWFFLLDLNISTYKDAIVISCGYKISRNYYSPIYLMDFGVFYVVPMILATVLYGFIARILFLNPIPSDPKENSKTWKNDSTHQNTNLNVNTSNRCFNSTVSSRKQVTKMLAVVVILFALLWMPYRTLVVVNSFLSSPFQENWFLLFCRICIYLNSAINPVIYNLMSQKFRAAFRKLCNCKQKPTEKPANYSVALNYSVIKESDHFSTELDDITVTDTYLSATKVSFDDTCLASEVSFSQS
Outline: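 TRHR-expressing HEK293 cells were seeded, cultured 18 h at 37 °C, then loaded with calcium dye for 2 h. Compounds were pre-incubated 5 min at room temperature before 1 nM TRH (final) was added, and kinetic fluorescence was recorded for 3 min.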

[8] = biological target: Thyrotropin-releasing hormone receptor (Homo sapiens) (UniProt P34981); assay: qHTS assay to identify small molecule agonists of the thyrotropin-releasing hormone receptor (TRHR) signaling pathway (AID 1346891; calls by dose curve; note: potency is the fitted concentration of half-maximal effect; for activation: series mostly up to about 58 µM)
Outline: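 HEK293 cells expressing TRHR plated 18 h at 37 C/5% CO2, calcium dye-loaded 2 h at 37 C, then compound added (agonist mode); kinetic calcium fluorescence read 3 min at 1 s intervals; 15 concentrations in triplicate.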

[9] = Caspase-3/7 induction in HepG2 cells by small molecules, qHTS assay (AID 1346978); note: nearly all actives have a fitted effect of over 15% in size
Outline: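 Caspase-3/7 induction was measured by Caspase-Glo 3/7 luminescence (30 min, room temperature) after a 17 hr compound exposure of wild-type HepG2 cells seeded at 2,000 per well and pre-incubated 5 hr.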

[10] = Caspase-3/7 induction in CHO-K1 cells by small molecules, qHTS cell viability counter screen (AID 1346979); note: nearly all actives have a fitted effect of over 35% in size
Outline: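 Wild-type CHO-K1 cells (1,500/well) treated with compound after 5 h plating; after 16 h at 37C, viability read as CellTiter-Fluor fluorescence following 1 h reagent incubation, in the same wells as the caspase read.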

[11] = Caspase-3/7 induction in CHO-K1 cells by small molecules, qHTS assay (AID 1346980); note: nearly all actives have a fitted effect of over 15% in size
Outline: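 Luminescent Caspase-Glo 3/7 read (30min, room temperature) quantified apoptosis induction. Cells were wild-type CHO-K1, treated with compound for 17hr at 37 C and 5% CO2.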

[12] = Caspase-3/7 induction in HepG2 cells by small molecules, qHTS cell viability counter screen (AID 1346981); note: series mostly up to about 92 µM; nearly all actives have a fitted effect of over 30% in size
Outline: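 Wild-type HepG2 cells (2,000/well) were allowed to settle for 5 hr at 37 C, 5% CO2, then dosed with compounds in DMSO by pin transfer. After 16 hr at 37 C, CellTiter-Fluor was added and fluorescence read 1 hr later.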

[13] = biological target: Nuclear receptor subfamily 1 group I member 2 (Homo sapiens) (UniProt O75469); assay: Human pregnane X receptor (PXR) small molecule agonists, qHTS assay (AID 1346982); note: nearly all actives have a fitted effect of over 35% in size
Chain of Nuclear receptor subfamily 1 group I member 2 (Homo sapiens) (O75469 whole entry, looked up): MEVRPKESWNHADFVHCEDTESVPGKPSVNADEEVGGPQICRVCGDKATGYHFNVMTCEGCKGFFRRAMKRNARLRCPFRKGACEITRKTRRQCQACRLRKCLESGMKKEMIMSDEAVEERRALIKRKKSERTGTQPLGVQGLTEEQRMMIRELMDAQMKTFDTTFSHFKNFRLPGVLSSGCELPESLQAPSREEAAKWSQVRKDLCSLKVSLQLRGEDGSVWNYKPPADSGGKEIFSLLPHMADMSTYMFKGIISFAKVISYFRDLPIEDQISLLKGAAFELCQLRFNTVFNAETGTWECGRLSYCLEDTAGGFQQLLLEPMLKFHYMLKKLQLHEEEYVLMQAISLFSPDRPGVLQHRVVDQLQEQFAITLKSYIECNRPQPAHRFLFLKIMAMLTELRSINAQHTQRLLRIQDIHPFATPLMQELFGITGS
Outline: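 PXR-Luc HepG2 cells (CYP3A4 promoter-driven luciferase) were seeded in medium with 5% charcoal-stripped FBS, left 5 hr at 37 C, then exposed to compounds in DMSO for 24 hr. Luminescence was read after ONE-Glo addition.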

[14] = biological target: Cytochrome P450 2D6 (Homo sapiens) (UniProt P10635); assay: Cytochrome P450 Family 2 Subfamily D Member 6 (CYP2D6) small molecule antagonists: luciferase reporter qHTS assay (AID 1671196); note: nearly all actives have a fitted effect of over 50% in size; note: potency is the fitted concentration of half-maximal effect; for activity change, negative = inhibition: series mostly up to about 120 µM
Chain of Cytochrome P450 2D6 (Homo sapiens) (P10635 whole entry, looked up): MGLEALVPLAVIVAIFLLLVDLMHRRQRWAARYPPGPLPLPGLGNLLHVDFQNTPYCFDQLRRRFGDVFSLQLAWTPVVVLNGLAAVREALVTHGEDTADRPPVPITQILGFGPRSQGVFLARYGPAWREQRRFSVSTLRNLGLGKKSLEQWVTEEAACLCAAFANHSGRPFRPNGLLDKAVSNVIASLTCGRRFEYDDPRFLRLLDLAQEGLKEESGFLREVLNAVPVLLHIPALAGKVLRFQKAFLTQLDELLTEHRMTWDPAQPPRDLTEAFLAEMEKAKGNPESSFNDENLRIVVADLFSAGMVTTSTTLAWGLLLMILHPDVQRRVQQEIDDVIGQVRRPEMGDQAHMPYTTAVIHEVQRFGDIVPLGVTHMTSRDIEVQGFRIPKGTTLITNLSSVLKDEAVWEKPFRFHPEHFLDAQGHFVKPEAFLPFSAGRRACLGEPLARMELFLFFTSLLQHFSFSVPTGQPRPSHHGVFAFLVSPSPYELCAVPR
Outline: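 CYP2D6 enzyme–substrate mix was held with compound for 10 min at room temperature, then NADPH regeneration solution was added and the reaction ran 1 h at room temperature. Luciferin product was detected by luminescence after 20 min with detection reagent.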

[15] = qHTS assay to identify small molecule antagonists of the progesterone receptor (PR) signaling pathway - cell viability counter screen (AID 1346798); note: series mostly up to about 92 µM; nearly all actives have a fitted effect of over 50% in size
Outline: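 PR-UAS-bla HEK293T cells, 3,000/well in 2% charcoal-stripped FBS medium, dosed with compounds plus R5020 agonist and incubated 16 h at 37C. Viability then measured in the same wells by CellTiter-Glo luminescence after 30 min at RT.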

[16] = Human pregnane X receptor (PXR) small molecule agonists, qHTS cell viability counter screen (AID 1346977); note: nearly all actives have a fitted effect of over 50% in size; note: potency is the fitted concentration of half-maximal effect
Outline: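 PXR-Luc HepG2 cells (2,000/well, 5% charcoal-stripped FBS) preincubated 5 hr, then exposed to compounds 24 hr at 37 C. Viability read in the same wells by CellTiter-Fluor fluorescence, reagent added at 23 hr, 1 hr incubation.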

[17] = biological target: Nuclear receptor subfamily 1 group I member 2 (Rattus norvegicus) (UniProt Q9R1A7); assay: Rat pregnane X receptor (rPXR) activation by small molecules, qHTS assay (AID 1346983); settings: rPXR luciferase reporter cells, One-Glo luminescence, 24 h; max activation: hits give high values; note: nearly all actives have a fitted effect of over 20% in size
Chain of Nuclear receptor subfamily 1 group I member 2 (Rattus norvegicus) (Q9R1A7 whole entry, looked up): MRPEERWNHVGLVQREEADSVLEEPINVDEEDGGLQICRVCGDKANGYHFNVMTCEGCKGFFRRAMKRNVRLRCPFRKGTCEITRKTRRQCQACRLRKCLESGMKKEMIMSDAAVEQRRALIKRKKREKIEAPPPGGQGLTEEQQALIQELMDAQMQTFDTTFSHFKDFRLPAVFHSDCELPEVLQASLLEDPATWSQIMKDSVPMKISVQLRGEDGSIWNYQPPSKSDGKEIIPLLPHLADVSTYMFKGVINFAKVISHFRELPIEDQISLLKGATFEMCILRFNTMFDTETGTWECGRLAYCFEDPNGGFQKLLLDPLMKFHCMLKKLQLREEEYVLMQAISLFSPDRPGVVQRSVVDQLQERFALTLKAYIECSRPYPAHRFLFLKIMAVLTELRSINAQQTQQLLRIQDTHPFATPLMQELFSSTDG
Outline: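 Luminescent readout (One-Glo luciferase, 30 min room temperature) followed 24 hr compound treatment at 37 C of rPXR cells plated 2,000 per well and preincubated 5hr; qHTS format with compounds delivered in DMSO.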

[18] = biological target: Nuclear receptor subfamily 1 group I member 2 (Homo sapiens) (UniProt O75469); assay: Human pregnane X receptor (PXR) activation by small molecules, qHTS assay (AID 1346985); note: nearly all actives have a fitted effect of over 40% in size
Outline: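 DPX-2 cells (HepG2 co-transfected with a PXR response element and a CYP3A4-promoter luciferase construct) were seeded at 2,000 per well, rested 5 hr at 37C, then exposed to DMSO-dissolved compounds for 24 hr. Activation was read as luciferase luminescence.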

[19] = qHTS assay to identify small molecule agonists of the estrogen receptor alpha (ER-alpha) signaling pathway in the presence of an antagonist - cell viability counter screen (AID 1259386);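 note: series mostly up to about 92 µM; cells exposed to compounds for 22 h at 37 °C before the viability read; nearly all actives have a fitted effect of over 30% in size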
Outline: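 VM7Luc4E2 cells (endogenous full-length ER-alpha, 4×ERE-luciferase) were held 5 days in phenol red-free medium with 10% charcoal-stripped FBS, plated, then given 10.0nM ICI-182,780 and compounds at 15 concentrations for 22hr at 37C; viability read by CellTiter-Fluor fluorescence.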

## O=CNc1ccccc1
[1]
  outcome: inactive
[2]
  Potency: inactive
[3]
  Potency: inactive
[4]
  Potency: inactive
[5]
  Potency: inactive
[6]
  outcome: inactive
[7]
  outcome: inactive
[8]
  Potency: inactive
[9]
  outcome: inactive
[10]
  Potency: inactive
[11]
  Potency: inactive
[12]
  Potency: inactive
[13]
  Potency: inactive
[14]
  Potency: inactive

## CC(=O)NCCCS(=O)(=O)O
[1]
  outcome: inactive
[15]
  Potency: inactive
[3]
  Potency: inactive
[4]
  Potency: inactive
[5]
  Potency: inactive
[6]
  outcome: inactive
[7]
  outcome: inactive
[8]
  Potency: 11.9 µM (active)
[16]
  Potency: inactive
[9]
  outcome: inactive
[10]
  Potency: inactive
[11]
  Potency: inactive
[12]
  Potency: inactive
[13]
  Potency: inactive
[17]
  max activation: -4.66%
[18]
  Potency: inactive
[14]
  Potency: inactive

## Cn1c(NCCN(CCO)CCCc2ccc([N+](=O)[O-])cc2)cc(=O)n(C)c1=O
[19]
  Potency: inactive
[15]
  Potency: inactive
[4]
  Potency: inactive
[5]
  Potency: inactive
[6]
  outcome: inactive
[8]
  Potency: inactive
[16]
  Potency: inactive
[9]
  outcome: inactive
[10]
  Potency: inactive
[11]
  Potency: inactive
[12]
  Potency: inactive
[13]
  Potency: inactive
[17]
  max activation: -2.3%
[18]
  Potency: inactive

## CCN(CCO)CCCC(C)Nc1ccnc2cc(Cl)ccc12 (centres undefined)
[1]
  activation: -0.495% [at 8.39 µM]
[2]
  activity change, negative = inhibition: 1.96% [at 8.39 µM]
[15]
  activity change, negative = cytotoxicity: -13% [at 8.39 µM]
[3]
  activity change, negative = cytotoxicity: -10.8% [at 8.39 µM]
[4]
  viability change, negative = cytotoxic: -17% [at 6.97 µM]
[5]
  activity change, negative = cytotoxicity: 2.66% [at 6.97 µM]
[7]
  activity, negative = inhibition: 0.0536% [at 4.65 µM]
[8]
  activation: 0.0624% [at 5.23 µM]
[16]
  activity change, negative = cytotoxicity: 4.23% [at 8.39 µM]
[9]
  caspase activation: 0.0326% [at 8.39 µM]
[10]
  activity change, negative = cytotoxicity: 0.797% [at 8.39 µM]
[11]
  caspase-3/7 activation: -0.893% [at 8.39 µM]
[12]
  activity change, negative = cytotoxicity: 3.29% [at 8.39 µM]
[17]
  max activation: -3.7%

## CC(=O)[C@@]1(O)CC[C@H]2[C@@H]3C[C@H](C)C4=CC(=O)CC[C@]4(C)[C@H]3CC[C@@]21C
[19]
  Potency: inactive
[15]
  Potency: inactive
[4]
  Potency: inactive
[5]
  Potency: inactive
[6]
  outcome: inactive
[16]
  Potency: inactive
[9]
  outcome: inactive
[10]
  Potency: inactive
[11]
  Potency: inactive
[12]
  Potency: inactive
[14]
  Potency: 34.7 µM (active)

## C=C(C)C(=O)OCCOc1ccccc1
[19]
  Potency: inactive
[3]
  Potency: inactive
[4]
  Potency: inactive
[5]
  Potency: inactive
[6]
  outcome: inactive
[8]
  Potency: inactive
[16]
  Potency: inactive
[9]
  outcome: inactive
[10]
  Potency: inactive
[11]
  Potency: inactive
[12]
  Potency: inactive
[13]
  Potency: inactive
[14]
  Potency: inactive

## Cc1ccc(O)c([C@H](CCN(C(C)C)C(C)C)c2ccccc2)c1
[1]
  outcome: inactive
[2]
  Potency: inactive
[4]
  Potency: inactive
[5]
  Potency: inactive
[6]
  outcome: inactive
[7]
  outcome: inactive
[16]
  Potency: 11.9 µM (active)
[9]
  outcome: inactive
[10]
  Potency: inactive
[11]
  Potency: inactive
[17]
  max activation: 2.91%
[14]
  Potency: 3.09 µM (active)

## CC(C(=O)O)c1ccc(-c2ccccc2)c(F)c1 (centres undefined)
[19]
  Potency: inactive
[4]
  Potency: inactive
[5]
  Potency: inactive
[16]
  Potency: inactive
[9]
  outcome: inactive
[10]
  Potency: inactive
[11]
  Potency: inactive
[12]
  Potency: inactive
[17]
  max activation: -4.66%
[18]
  Potency: inactive

## Nc1nc(CC(=O)O)cs1
[19]
  Potency: inactive
[4]
  Potency: inactive
[5]
  Potency: inactive
[6]
  outcome: inactive
[7]
  outcome: inactive
[8]
  Potency: inactive
[16]
  Potency: inactive
[9]
  outcome: inactive
[10]
  Potency: inactive
[11]
  Potency: inactive
[12]
  Potency: inactive
[13]
  Potency: inactive
[14]
  Potency: 28.3 µM (active)

## CCOC(=O)CC(=O)c1cc(F)c(Cl)nc1Cl
[19]
  Potency: inactive
[15]
  Potency: inactive
[4]
  Potency: inactive
[5]
  Potency: inactive
[6]
  outcome: inactive
[9]
  outcome: inactive
[10]
  Potency: inactive
[11]
  Potency: inactive
[12]
  Potency: inactive
[13]
  Potency: inactive
[14]
  Potency: inactive
